According to PubChem BioAssay (NCI):
This is part of a sample that, as a whole, favours compounds with a hit. Of some 83,000 tested, about 20% had one in any assay.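 Step 1: grow cells in 96-well plates. Step 2: add test compound at a single concentration. Step 3: incubate 48 h. Step 4: record percent growth.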 Unmarked numbers belong to inactive results. Active and inactive are the calls of the source. Rule for the calls: active = growth percent below 10; inactive = the rest.

How the values were obtained:
Assay in all cases: NCI-60 one-dose screen, 48 h (100 = growth as untreated, 0 = no growth, -100 = all killed)
Details in all cases: 10 µM unless noted
DU-145 prostate = system: DU-145 prostate
K-562 leukemia = system: K-562 leukemia
MALME-3M melanoma = system: MALME-3M melanoma
MDA-MB-231 breast = system: MDA-MB-231 breast
RXF 393 renal = system: RXF 393 renal
SF-268 CNS = system: SF-268 CNS
SF-295 CNS = system: SF-295 CNS
SF-539 CNS = system: SF-539 CNS
UACC-257 melanoma = system: UACC-257 melanoma
M14 melanoma = system: M14 melanoma

Compound | growth (DU-145 prostate) | growth (K-562 leukemia) | growth (MALME-3M melanoma) | growth (MDA-MB-231 breast) | growth (RXF 393 renal) | growth (SF-268 CNS) | growth (SF-295 CNS) | growth (SF-539 CNS) | growth (UACC-257 melanoma) | growth (M14 melanoma)
N#Cc1cccc(/C(N)=N/C(N)=N/c2nc3ccccc3s2)c1 | 17.5% | 12.7% | 59.3% | 37.3% | 13% | 56.5% | 1.87% (active) | 4.08% (active) | 90.6% | 20.8%
COc1ccc(N2C(=O)c3cc(Cl)ccc3NC2SCc2ccccc2)cc1 (centres undefined) | 106% | 88.9% | 99.2% | 85.1% | 101% | 98.3% | 102% | 98.7% | 97.7% | 
Cc1ccc(-c2nnc(SCc3ccc(O)c4ncccc34)n2-c2ccccc2)cc1 | 30.2% | 6.04% (active) | 3.77% (active) | 23.6% | -0.61% (active) | 14.8% | -10.3% (active) | 5.11% (active) | -7.27% (active) | 
CCCCNNC(=O)c1ccc(-c2cccc(F)c2F)cc1 | 28.9% | 21.8% | 9.92% (active) | 51.3% | -34% (active) | 55.6% | 28.2% | 40.8% | 23.5% | 
O=S(=O)(NCCCNc1nccc(-c2[nH]c(-c3ccccc3)nc2-c2ccc(Cl)c(O)c2)n1)c1cccc2ccccc12 | 27.6% | 17% | 6.39% (active) | 45.9% | -9.57% (active) | 46.8% | 12.9% | 44.8% | 27% | 
COc1ccc2[nH]cc(/C=N/Nc3nc4ccccc4s3)c2c1 | 60.3% | 24.3% | 98.4% | 67.2% | 60.8% | 55.9% | 58.5% | 70.5% | 81.9% | 52%
CN1CCN(c2nc(-c3csc(-c4ccccc4)n3)cc3ccccc23)CC1 | 30.8% | -35.1% (active) | 49% | 38.4% | -4.62% (active) | 53% | 74.7% | 57.5% | 46.6% | -70.8% (active)
COc1cc(/C=C/C(=O)c2ccc(NC(=O)CSc3nnc(-c4ccc(-c5nc6ccc(Cl)cc6[nH]5)cc4)o3)cc2)cc(OC)c1OC | 94% | 60.1% | 95.5% | 79.1% | 84.1% | 91.8% | 95.6% | 94.2% | 88.1% | 
N#Cc1cccc(CN2CCc3ncn(Cc4ccc(Cl)cc4)c(=O)c3C2)c1 | 26.9% | 24.2% | 41.5% | 26.9% | 14.3% | 27.2% | 8.57% (active) | 33.6% | 12.3% | 
O=C1C(c2ccccc2)=C(N2CCc3ccccc32)OC1(Cl)Cl | 69.4% | 8.28% (active) | -27.3% (active) | 82% | 33.3% | 83.1% | 83.6% | 75.8% | 91.4% | 62.2%
O=C(CSc1nnc(-c2ccc(Cl)cc2)n1-c1ccccc1)Nc1cccc(Cl)c1 | 64.6% | 61.9% | 75.9% | 36.3% | 70.8% | 76.1% | 27.2% | 50.9% | 90.4% | 72.8%
COc1ccc(-c2nn(-c3ccc(S(C)(=O)=O)cc3)cc2/C=N/O)cc1 | 107% | 107% | 103% | 96.7% | 103% | 108% | 106% | 92.1% | 104% | 109%
NC(=O)c1cccc(-n2ccc3cc(NC(=O)Nc4ccc(N5CCOCC5)c(C(F)(F)F)c4)ccc32)n1 | 13.2% | -22.9% (active) | 12.3% | 16% | -46.4% (active) | 3.3% (active) | -45.7% (active) | -20.5% (active) | 35.7% | 16.7%
Cc1cc2ncc(-c3cc4ccccc4c(N4CCN(C)CC4)n3)nc2cc1C | 33.6% | -50.7% (active) | -69.1% (active) | 18.6% | -71.8% (active) | 62.7% | 10.2% | -2.53% (active) | 99.1% | -85.7% (active)
Cc1ccc(NC(=O)c2ccc(CN3CCN(C)CC3)cc2)cc1Oc1ccc(-c2[nH]nc3ncnc(N)c23)cc1 | 106% | 9% (active) | 68.8% | 95.9% | 78.3% | 89% | 103% | 85.9% | 98.5% | 
CCOC(=O)c1c(Nc2ccccc2)nn2c(-c3ccc(Cl)cc3)ccnc12 | 79.5% | 81.1% | 84% | 75.4% | -10.6% (active) | 77% | 77.5% | 71.7% | 104% | 96.5%
COc1cc(-c2nn(C(C)(C)C)cc2-c2ccnc(NCCCNS(=O)(=O)c3ccccc3)n2)ccc1Cl | 67.2% | 40.7% | 84% | 49.3% | -1.53% (active) | 58.2% | 83.1% | 83.7% | 95.1% | 96.1%
O=C(NNc1nc2cc(F)ccc2n2cccc12)c1ccncn1 | 18.6% | 14.6% | 27.6% | 41.1% | 30.3% | 19.6% | 12.1% | 4.41% (active) | 5.01% (active) | 1.55% (active)
Brc1ccccc1/C=N/Nc1nc(N/N=C/c2ccccc2Br)nc(N2CCOCC2)n1 | 98.3% | 94.1% | 143% | 103% | 69.6% | 102% | 85.5% | 105% | 104% | 
O=C(Nc1ccc(N=Cc2c(O)[nH]c3ccccc23)cc1)Nc1nccs1 | 40.5% | 17.3% | 46.9% | 47.9% | -20.5% (active) | 77.2% | 70.6% | 33.6% | 71.6% | 18.5%
Nc1nc(Nc2ccccc2SSc2ccccc2Nc2nc(N)nc(-c3ccccc3)n2)nc(-c2ccccc2)n1 | 69.4% | 62.6% | 104% | 62.6% | 50.2% | 49% | 26.1% | 96.2% | 108% | 91.9%
O=S(=O)(NCCNc1nccc(-n2cnc3ccccc32)n1)c1ccc(C(F)(F)F)cc1 | 71.8% | 40.8% | 71.4% | 64% | 38.2% | 59.5% | 44.7% | 64.8% | 36.8% | 
COc1ccc(-c2cc(-c3ccc(Cl)cc3)c(C#N)c(=O)n2Cc2ccc(C(=O)O)cc2)cc1 | 112% | 54.3% | 52.9% | 95.6% | 72.1% | 67.8% | 68.3% | 69.1% | 83.8% | 
CCCn1cnc2c(c1=N)C(c1ccc(OC)cc1)c1sc3c(C)cccc3c1O2 (centres undefined) | 19.1% | 13% | 57.8% | 27.4% | -5.55% (active) | 39% | -6.82% (active) | -21.6% (active) | 86.7% | 2.53% (active)
Cc1cc(C(NC(=O)CCCCCNc2cccc3c2C(=O)N(C2CCC(=O)NC2=O)C3=O)c2ccc3c(c2)OC(F)(F)O3)c(O)c2ncccc12 (centres undefined) | 51.9% | 30.2% | 84.5% | 55.2% | 86.4% | 47.8% | 48.2% | 56.3% | 98.5% | 70.2%
COC[C@]12CCC(C)(C)C[C@H]1C1=CC[C@@H]3[C@@]4(C)CCCNC(C)(C)[C@@H]4CC[C@@]3(C)[C@]1(C)CC2 | -39.8% (active) | -43.7% (active) | -68.5% (active) | -53.3% (active) | -93% (active) | 33.7% | -89% (active) | -63.7% (active) | -18.5% (active) | -67.3% (active)
COc1cc(-c2nc(SCCC(C)C)nc(NNC(=O)c3ccncc3)c2C#N)cc(OC)c1OC | 79.1% | 74.6% | 105% | 27.9% | -16.7% (active) | 56% | 65.7% | 71.6% | 94.2% | 
